High-throughput results: PubChem, National Center for Advancing Translational Sciences (NCATS)
Giardia kill – Small Molecules that selectively kill Giardia lamblia: qHTS; Giardia lamblia trophozoite viability; activity change, % at 7.66 µM, hits read low; hit rate 0.15% among 340,000; in the data active means activity change below about -80%; inconclusive means between about -30% and that limit;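 further: parasites exposed to compound for two days anaerobically before the ATP read; on the % scale 0 is the no-effect control and ±100 the full control effect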
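Trophozoites 100 cells/well + cpd; 48 hrs, 37 deg C, anaerobic. ATPLite 1-Step added, 15-30 min RT, luminescence read (ATP-based viability).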
ERG-DNA inh – qHTS for Small Molecule Inhibitors of the ERG Ets/DNA interaction. fluorescence polarization, His-ERG Ets domain / labelled DNA. Transcriptional regulator ERG (Homo sapiens), P11308. hit rate 0.028% among 370,000. AID 624246, 2012. Potency, µM (top dose mostly 76.9 µM), for inactives: at the top dose FP activity, negative = inhibition, hits mostly inhibitors; active means well fitted inhibition curve with a large enough effect in the polarisation, with a control signal flat; inconclusive means small, poorly fitted or top-dose-only effect, or effect the other way, or a change in a side signal; inactive means no such curve, though single readings can be large or run the other way; the % refers to the polarisation;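 further: polarization taken with two DNA probes labelled with fluorescein and Texas red; potency means the concentration at half of the fitted maximal effect; % of control where 0% means no effect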
Target sequence (P11308 whole entry, looked up, the tested form may be a part): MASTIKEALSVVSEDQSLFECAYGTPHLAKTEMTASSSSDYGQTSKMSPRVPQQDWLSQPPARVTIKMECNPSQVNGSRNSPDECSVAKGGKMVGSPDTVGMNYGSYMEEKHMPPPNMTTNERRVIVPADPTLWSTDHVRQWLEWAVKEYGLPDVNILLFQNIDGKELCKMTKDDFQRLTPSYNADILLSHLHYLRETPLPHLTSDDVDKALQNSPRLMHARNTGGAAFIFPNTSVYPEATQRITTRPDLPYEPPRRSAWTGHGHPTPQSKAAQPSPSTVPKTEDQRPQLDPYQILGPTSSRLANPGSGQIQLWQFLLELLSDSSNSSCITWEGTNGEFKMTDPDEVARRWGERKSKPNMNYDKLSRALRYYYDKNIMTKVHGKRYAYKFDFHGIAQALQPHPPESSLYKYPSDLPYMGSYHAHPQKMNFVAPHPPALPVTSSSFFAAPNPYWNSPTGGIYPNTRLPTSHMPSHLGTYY
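His-tagged ERG Ets domain (1 uM in the protein solution; 300mM KCl, 50mM Tris-HCl, 1mM EDTA, 1mM DTT, pH 7.5) received compound, then a probe mix of 5 nM fluorescein-DNA and 100nM Texas-615-DNA. Fluorescence polarization was read for both dyes.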
VP16 counter – VP16 counterscreen qHTS for inhibitors of ROR gamma transcriptional activity | Drosophila S2 Gal4-VP16 UAS-luciferase, luminescence, 20 h | AID 2546, 2010 | hit rate 3.5% among 310,000 | Potency, µM (titrated, usually from 53.6 µM), for the others: at the highest dose activity, negative = inhibition, most hits filed as inhibitors;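 further: Gal4-VP16 expression switched on by copper sulfate through the metallothionein promoter; potency means the concentration at half of the fitted maximal effect; on the % scale 0 is the no-effect control and ±100 the full control effect; nearly all actives have a fitted effect of over 50% in size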
Integrin act MD – qHTS for Activators of Integrin-Mediated Alleviation for Muscular Dystrophy. alpha7betagal myoblasts, beta-gal FDG fluorescence, 48 h. Potency, µM (highest dose often 38.3 µM), for the others: at the top dose activation, hits mostly activators. hit rate 0.064% among 350,000. AID 624291, 2012;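 further: potency means the concentration at half of the fitted maximal effect; 100% = response of the positive control SU9516; nearly all actives have a fitted effect of over 60% in size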
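alpha7betagal+/- myoblasts (passage 13, 250/well) treated 48 h at 37C with compounds at 1:260 dilution of DMSO stock. Lysed, then beta-galactosidase activity read as FDG fluorescence (ex 480/em 540) after 30 min, with pre-read for autofluorescence.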
RORg inh – qHTS for inhibitors of ROR gamma transcriptional activity. Potency, µM (top dose mostly 53.6 µM), for inactives: at the highest dose activity change, negative = inhibition, most hits filed as inhibitors. hit rate 5.4% among 310,000. Drosophila S2 Gal4-RORgamma UAS-luciferase reporter, 20 h. Nuclear receptor ROR-gamma (Mus musculus), P51450; further: potency means the concentration at half of the fitted maximal effect; on the % scale 0 is the no-effect control and ±100 the full control effect; nearly all actives have a fitted effect of over 60% in size
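Luminescence from a UAS-regulated Photinus luciferase reporter in stably transfected Drosophila Schneider cells is measured; decreased signal marks ROR gamma inhibition. Fusion expression is induced by 700 uM copper sulfate for 20 hr.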
* hit, by the source's call; u = inconclusive; x = not tested or not shown; [ ] = remark or other dose. The sample as a whole holds a higher share of hits than the screen did. Unless noted, the call rests on the fitted dose curve; in most records, active means well fitted curve in the direction sought with a large enough effect; inconclusive means small, poorly fitted or top-dose-only effect, or another doubt; inactive means no such curve, though single readings can be large; an effect the other way counts as inactive or inconclusive.

SMILES | Giardia kill | ERG-DNA inh | VP16 counter | Integrin act MD | RORg inh
COc1ccc(CC(=O)N2CCc3cc(OC)c(OC)cc3C2O)cc1OC (stereo not drawn) | u | 5% | 2% | -9% | 20%
Cc1ccc(S(=O)(=O)CC(=O)Nc2ccccn2)cc1 | 1 | -6% | 3% | -5% | -14%
Cc1cccc(C)c1OCC(=O)NNC(=S)NC(=O)C1CC1 | -7 | 11% | u | -1% | 18µM*
Cc1ccc(NC(=S)N/N=C2\CCCCC2C)cc1 (stereo not drawn) | 3 | -1% | 0% | 0% | u
Cc1ccc(C)c(C(C)NC(=O)c2ccncc2)c1 (stereo not drawn) | 0 | -9% | -3% | 23% | 30%
O=C(Nc1nc2ccccc2[nH]1)c1ccc(F)cc1 | u | -4% | 5.6µM* | 9% | 2.8µM*
S=C(NCCc1ccc(Cl)cc1)NCc1ccco1 | -2 | 1% | -21% | -30% | 11µM*
O=C(CNc1ccc2ccccc2c1)NNC1=NCCC1 | -7 | 2% | 4µM* | 12% | 2.8µM*
CC(C)c1ccc(NC(=S)NC2CCN(Cc3ccccc3)CC2)cc1 | 2 | 7% | u | -47% | 16µM*
CC(=O)Nc1nc2cc3c(cc2s1)OCCO3 | 1 | 0% | -13% | 4% | u
COc1cc(NC(=O)c2ccccc2)c(OC)cc1NC(=O)Cc1ccc(Br)cc1 | 15 | -4% | 11µM* | u | u
CCNC(=S)N/N=C/c1cc(C)ccc1C | 4 | -3% | 2.5µM* | -17% | 1.8µM*
Cc1ccc(NC(=S)NCCN(C2CCCCC2)C2CCCC2)cc1C | 17 | 1% | -1%[10 µM] | -68% | 5µM*
CNC(=O)N(O)C1N(/N=C/c2ccc(SC)cc2)C(=S)SC1(C)C (stereo not drawn) | 9 | -10% | -12% | 7% | -14%
CCc1nnc(NC(=O)c2nc(S(=O)(=O)Cc3cccc(C)c3)ncc2Cl)s1 | -11 | 11% | 7.9µM* | 0% | 13µM*
CCC(CC)C(=O)Nc1c(C(=O)N2CCN(c3ccccc3)CC2)oc2ccccc12 | 21 | -1% | -17% | 13µM* | 20%
COc1cccc(C(=O)NC(=S)NCc2ccco2)c1 | 3 | -6% | u | 26% | 14µM*
COc1ccccc1C(=O)NNC1=C(C(=O)C(F)(F)F)CCC1 | -18 | x | 5µM* | -24% | 0.56µM*
Cc1c(Cl)cccc1NC(=S)N1CCOCC1 | 8 | 2% | 1% | -1% | -31%
S=C(NCc1cccnc1)Nc1ccc(Cl)cc1 | -1 | 1% | 2% | -9% | -10%
COc1cccc(CC2CC(=O)N(c3ccc4c(C)cc(=O)oc4c3)C2=O)c1 (stereo not drawn) | -12 | 0% | 8% | -10% | 40%
O=S(=O)(c1ccccc1)N1CCN(C(=S)Nc2ccccc2Cl)CC1 | -2 | -12% | u | 10% | -8%
CCOc1ccccc1CNC(=O)C1CCN(c2nnc(C)c3c(C)n(-c4ccc(C)cc4)nc23)CC1 | -11 | 9% | 18µM* | -54% | 13µM*
O=C(NC(=S)NCc1ccco1)c1cccc(Cl)c1 | x | x | 8.9µM* | x | 6.3µM*
O=C1OC(/C(=C\Nc2ccc(F)cc2F)[N+](=O)[O-])c2ccccc21 (stereo not drawn) | 25 | -1% | u | 17% | 14µM*
SMILES | Giardia kill | ERG-DNA inh | VP16 counter | Integrin act MD | RORg inh
CCc1ccccc1NC(=S)NC1CC2CCC(C1)N2Cc1ccco1 (stereo not drawn) | -11 | x | -6% | -40% | u
Oc1ccccc1/C=N/NC(=S)NCCc1ccccc1 | u | -6% | 22µM* | -30% | 7.1µM*
Cc1ccc(N(CC(=O)NCc2ccco2)C(=O)CNS(=O)(=O)c2ccccc2)c(C)c1 | 2 | -5% | -6% | -2% | -7%
COc1cc(NS(=O)(=O)c2ccc(C(=O)O)cc2)c2nc(C)ccc2c1 | 2 | x | x | x | x
COCCn1c(=O)cnc2cnc(N3CCNCC3)nc21 | x | x | 0% | x | -21%
Cc1cc(C(=O)CSc2nnc3ccccn23)c(C)n1-c1ccccc1 | -11 | -15% | 2.8µM* | 0% | 5µM*
CN(C)c1ccc(C(=S)N2CCOCC2)cc1 | -4 | 2% | 6% | -10% | -28%
O=c1[nH]c(SCc2nc3ccccc3n2Cc2ccccc2)nc2ccccc12 | 6 | 2% | u | -4% | 4.5µM*
Cc1oc(-c2cccc3ccccc23)nc1CN1CCC[C@H]1CO | 0 | -3% | u | -31% | 7.1µM*
Oc1ccc(N=Nc2ccccc2-c2nn[nH]n2)c(O)c1 | -29 | 8% | -17% | 3% | 16µM*
CCNC(=O)c1c(NC(=O)c2nc(S(=O)(=O)CC)ncc2Cl)sc2c1CCCC2 | x | -1% | x | x | x
CCOP(=O)(OCC)C(NC(=O)Nc1ccccc1)c1ccccc1 (stereo not drawn) | u | 1% | -6% | 0% | 11µM*
COc1ccc(OC)c(C(=O)Cn2c3[n+](c4ccc(C(F)(F)F)cc42)CCCCC3)c1 | -3 | 2% | -1% | 15% | u
CCCCCCn1c(SCC#N)nc2ccccc2c1=O | 9 | x | x | x | x
CC1CN(S(=O)(=O)c2ccc(C(=O)Nc3nncs3)cc2)CC(C)O1 (stereo not drawn) | -2 | -5% | x | 20% | x
C/C(=N\NC(=O)c1ccco1)c1cccc2ccccc12 | -14 | 16% | 3% | 12% | 15%
COC(=O)c1c(NC(=O)CCl)sc(C(=O)N2CCOCC2)c1C | 18 | 0% | 1.8µM* | -76% | 10µM*
Cc1c(Cl)cccc1NC(=S)NCc1ccc(Cl)cc1 | 7 | 2% | x | -30% | x
O=C(COC(=O)c1ccco1)NCCc1ccc(Cl)cc1 | -3 | -1% | x | -25% | x
Cc1cccc(NS(=O)(=O)c2ccc3oc(=O)c4ncn(C)c4c3c2)c1C | x | -3% | x | x | x
COc1ccc(C(=O)NC(=S)NNC(=O)c2ccc(NC(C)=O)cc2)cc1Br | -12 | -8%[15.4 µM] | u | 0% | 7.9µM*
O=C(N/N=C/c1cc([N+](=O)[O-])ccc1O)C1C2CCCCC21 (stereo not drawn) | x | x | 2.8µM* | x | 0.89µM*
Oc1ccccc1C=NNC(=S)Nc1ccc(F)cc1 | -17 | 6% | x | -40% | x
CC(C)C1C(=O)N(Cc2cn(CCC3OCCCO3)nn2)CCS(=O)(=O)N1Cc1ccc(-c2ccc(Cl)c(Cl)c2)cc1 (stereo not drawn) | x | x | x | -60% | x
O=C(NC(=S)Nc1ccccc1Cl)c1cncc(C#Cc2ccccc2)c1 | 7 | 3% | -5% | -1% | -32%
COC(=O)c1c(-c2ccc3ccccc3c2)csc1NC(=O)Cc1ccc(OC)c(OC)c1 | 2 | -5% | u | -44% | u
